Compound activity deposited in PubChem BioAssay by The Scripps Research Institute Molecular Screening Center.
Rows were chosen to be rich in hits. Some 3.4% of all compounds tested hit in one or more screens of this group.
FBW7 act: activators of human E3 ligase FBW7. Q969H0. AlphaScreen FBW7–phospho-cyclin E peptide binding, activator screen. normalized activity (activation), % at 26.1 µM. 0.13% of 650,000 active. AID 1259310; in the data active means normalized activity above about 1.9%;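 further: purified mutant Fbw7 with reduced substrate affinity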
Target sequence (Q969H0 whole entry, looked up): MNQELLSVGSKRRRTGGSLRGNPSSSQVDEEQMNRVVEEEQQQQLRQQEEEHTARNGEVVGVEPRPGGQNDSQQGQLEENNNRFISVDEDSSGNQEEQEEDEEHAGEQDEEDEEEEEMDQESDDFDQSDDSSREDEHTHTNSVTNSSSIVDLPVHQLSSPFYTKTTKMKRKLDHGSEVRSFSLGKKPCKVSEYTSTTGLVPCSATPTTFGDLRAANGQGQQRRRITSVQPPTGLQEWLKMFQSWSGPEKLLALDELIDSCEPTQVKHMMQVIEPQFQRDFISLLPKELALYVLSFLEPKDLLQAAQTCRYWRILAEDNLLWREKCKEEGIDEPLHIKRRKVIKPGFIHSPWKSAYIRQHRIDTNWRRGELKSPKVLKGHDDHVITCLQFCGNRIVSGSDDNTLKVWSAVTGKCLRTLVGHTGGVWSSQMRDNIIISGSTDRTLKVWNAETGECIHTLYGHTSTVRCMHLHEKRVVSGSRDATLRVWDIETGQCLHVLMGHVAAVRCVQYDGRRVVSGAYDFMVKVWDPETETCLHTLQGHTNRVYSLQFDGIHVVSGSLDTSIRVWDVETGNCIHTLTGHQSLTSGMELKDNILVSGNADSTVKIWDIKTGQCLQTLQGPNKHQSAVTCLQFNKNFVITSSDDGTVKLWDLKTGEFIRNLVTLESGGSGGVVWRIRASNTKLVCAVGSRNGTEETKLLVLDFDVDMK
TEAD-YAP inh: TEAD-YAP interaction inhibition; 1.4% of 640,000 active; inhibition, % at 9.12 µM; HEK-TIYL cells, TEAD-Gal4/YAP UAS-luciferase luminescence; in the data active means inhibition above about 32%;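 further: 0% = median of test compound wells and 100% = reference inhibitor wells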
MITF primary: human MITF inhibition, primary screen | O75030 | AlphaScreen MITF homodimerization, bead proximity signal | inhibition, % at 2.6 µM | 0.91% of 650,000 active; in the data active means inhibition above about 50%;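 further: 0% = vehicle wells with protein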
GPR151 activ: activators of human GPR151; AID 1508602; activation, % at 11.2 µM; PathHunter beta-arrestin GPR151 cells, luminescence; Q8TDV0; 1% of 650,000 active; in the data active means activation above about 4.9%;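 further: 0% = median of compound wells and 100% = cells with positive control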
GPR151 conf act: human GPR151 activation, confirmation screen | shares compounds with GPR151 activ | GPR151 PathHunter beta-arrestin cells, luminescence, 90 min; % of EA-reagent control over plate median | activation, % at 11.2 µM | 6,700 tested, under 10 active;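 active means mean percent activation across replicates above the confirmation screen cutoff of 4.91%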
GPR119 ag: activates human GPR119 in a GPR151 counter-screen; shares compounds with GPR151 activ; GPR119 PathHunter beta-arrestin cells, luminescence, 90 min; 0 = compound-well median, 100 = enzyme-acceptor control; activation, % at 11.2 µM; 0.3% of 6,700 active; AID 1508611;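 active means mean percent activation in the counterscreen above 29.09%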;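 further: counterscreen on off-target GPR119 to flag nonselective hits from the GPR151 activator screen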
* hit, by the source's call; . = not tested or not shown; ! = not confirmed by another sample.

SMILES	FBW7 act	TEAD-YAP inh	MITF primary	GPR151 activ	GPR151 conf act	GPR119 ag
Cc1ccccc1CN1CCc2nnc(C(NC(=O)C3CCOC3)C(C)C)n2CC1 (configuration not stated)	0	2	1	-1	.	.
CC1CCN(C(=O)CCc2nc(-c3ccc(Cl)cc3)no2)CC1	0	-17	-13	-1	.	.
O=C(CCCCCCN1C(=O)c2ccccc2C1=O)NN(c1ccccc1)c1ccccc1	0	-3	9	6.2*	1	6
O=C(OCc1ccccc1)c1cc(Cl)ccc1[N+](=O)[O-]	0	6	4	-1	.	.
CCOC(=O)c1c(NC(=O)C2C3C=CC(C3)C2C(=O)O)sc2c1CCCCC2 (configuration not stated)	0	16	5	5.5*	0	-7
O=[N+]([O-])c1cccc(CN2CCC(N3CCN(Cc4ccccc4)CC3)CC2)c1	0	-6	23	-1	.	.
Cc1cccc(C)c1NC(=O)c1cc2ccccc2oc1=O	1	6	4	6.0*	0	0
CCOc1cc(/C=C2\N=C(c3ccc(Cl)c([N+](=O)[O-])c3)OC2=O)ccc1OC(C)=O	0	-11	-7	3	.	.
O=C(CCCn1c(=S)[nH]c2cc3c(cc2c1=O)OCO3)NCc1cccc(Cl)c1	0	5	6	5.3*	0	9
Cc1c(NC(=O)c2cc(-c3cccc(Br)c3)nc3ccccc23)c(=O)n(-c2ccccc2)n1C	1	10	1	0	.	.
Clc1ccc(Cc2nnc3n2N=C(c2ccccc2)CS3)cc1	0	-1	-6	0	.	.
CC(NS(=O)(=O)c1cc(Cl)ccc1Cl)C(N)=O (configuration not stated)	0	-2	6	5.2*	0	-2
CCOC(=O)CNC(=O)OCc1ccccc1	0	4	0	-1	.	.
Cn1nccc1Nc1cc(C(=O)NCCOc2ccccc2)c2ccccc2n1	0	3	14	5.3*	-1	-13
CC1(C)NC(=O)N(CCOCCOc2ccc3ccccc3c2Br)C1=O	0	-32	-5	5.5*	0	-10
CN(C)C(NC(=O)Cc1ccccc1)C(Cl)(Cl)Cl (configuration not stated)	0	-3	27	6.0*	-1	-8
COCCCN1C(=O)c2ccccc2CC1(C)C(=O)NC1CCCCCC1 (configuration not stated)	0	-4	-7	5.6*	0	-3
Cc1cc(NC(=O)COC(=O)CC2CCCCC2)no1	0	-3	16	5.0*	1	5
COc1ccccc1CN1CCc2[nH]c(=S)[nH]c(=O)c2C1	0	4	20	-1	.	.
CN1CCN(C(c2ccc(F)cc2)c2nnnn2C2CCCC2)CC1 (configuration not stated)	0	6	9	-1	.	.
COc1ccc(S(=O)(=O)Nc2ccc3oc4c(c3c2)CCCC4)cc1[N+](=O)[O-]	0	10	-4	6.4*	0	1
CC(C)(C)C(=O)Nc1ccc(N2CCCCC2=O)cc1	0	0	-12	-1	.	.
O=C(CSc1nc2ccccc2s1)NCc1ccco1	0	-4	2	6.1*	0	5
Cc1ccc(C(=O)C2=C(O)C(=O)N(CCN3CCOCC3)C2c2ccccn2)o1 (configuration not stated)	0	5	27	7.9*	0	-1
CC(C)NC(=O)NC(=O)COc1ccccc1C#N	0	-35	-5	-1	.	.
SMILES	FBW7 act	TEAD-YAP inh	MITF primary	GPR151 activ	GPR151 conf act	GPR119 ag
CCOC(=O)c1c(NC(=O)CSc2ccccn2)sc2c1CCCC2	0	-11	11	6.8*	0	-3
Cc1cccc(N2CCN(C(=O)c3cc(S(=O)(=O)N4CCOCC4)cn3C)CC2)c1C	0	5	-6	1	.	.
O=C(NC1CCN(Cc2ccccc2)CC1)c1csc(-c2ccccc2)n1	0	10	7	-2	.	.
CC1CN(C(=O)CCC(=O)NC2CCCC2)c2ccccc2O1 (configuration not stated)	0	-6	5	5.1*	0	-2
CC(NC(=O)c1cc(-c2ccccc2Cl)nc2ccccc12)c1ccccc1 (configuration not stated)	0	18	15	0	.	.
O=CNC(c1ccccc1)c1ccc(Cl)cc1Cl (configuration not stated)	0	6	-36	9.9*	-1	-9
O=C(Cc1csc(-n2cccc2)n1)N1CCN(c2ccccn2)CC1	0	7	3	5.5*	2	0
O=C(Nc1nc(-c2cc3ccccc3oc2=O)cs1)c1ccc(S(=O)(=O)N2CCc3ccccc32)cc1	0	-19	-5	5.0*	0	4
Cc1ccc(NC(=O)C(CC(=O)O)C2CCCO2)cc1 (configuration not stated)	0	-5	4	19*	1	-3
Nc1nc(SCc2cn3cc(Br)ccc3n2)n[nH]1	0	-8	10	7.6*	0	-6
COc1ccccc1CN1CCC2(CC1)CC2C(=O)NCCCn1ccnc1 (configuration not stated)	0	-5	3	1	.	.
O=C(NC(=O)c1ccccc1)Nc1ccc(Br)cc1	0	-20	-10	6.1*	-1	-11
Cc1ccccc1N1C(=O)CC(NNC(=O)c2cc3c(s2)CCC3)C1=O (configuration not stated)	0	5	6	0	.	.
CCCCCCCCCCCCCCCCCC(=O)OCC	.	.	-13	0	.	.
Brc1ccccc1-c1nnc2sc(-c3ccc4c(c3)OCCO4)nn12	0	-3	-1	5.7*	1	4
O=C(Nc1ccc([N+](=O)[O-])cc1)/C(=C/c1ccccc1)NC(=O)c1ccccc1	0	-2	-6	7.3*	0	12
N#CCSc1nc2ccccc2c(=O)n1Cc1ccc2c(c1)OCO2	0	-1	3	5.1*	0	-1
O=C(CN1CC(=O)N2CCCC2C1=O)NCc1cccc(Cl)c1 (configuration not stated)	0	-8	-3	10*	-1	-10
CCOc1cc(-c2nc3sc4c(c3c(=O)[nH]2)CCCC4)ccc1OCc1ccccc1F	0	-7	-1	5.5*	1	-8
CCOC(=O)C1CCN(c2c(C)cnc3c2c(=O)n(C)c(=O)n3C)CC1	0	5	2	1	.	.
CCOC(=O)C1C(=O)NC(SCC(=O)Nc2ccc(Br)cc2)=C(C#N)C1c1ccccc1OCC (configuration not stated)	0	-6	-11	8.5*	0	11
CC(C)(C)NC(=O)NC(=O)COC(=O)Cc1ccc(Cl)c(Cl)c1	0	-1	1	7.2*	0	-2
COC1C(OC(N)=O)C(O)C(Oc2ccc3c(O)c(NC(=O)c4ccc(O)c(CC=C(C)C)c4)c(=O)oc3c2C)OC1(C)C (configuration not stated)	0	1	-2	6.6*!	0	-1
Cc1ccc(CNS(=O)(=O)c2ccc(F)c(C(=O)Nc3ccccc3C(F)(F)F)c2)cc1	0	-6	-15	0	.	.
